Measured values: PubChem BioAssay (NCI)
About 83,000 compounds went through this panel and 20% of them were active in at least one assay; those are over-represented in the sample as a whole.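 Single-concentration screen, 48 h exposure, 96-well plates. Endpoint: percent growth. Below 10 = active.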 Active and inactive are the calls of the source.

Each compound was assayed on NCI-H226 lung (assay: NCI-60 one-dose screen, 48 h (100 = growth as untreated, 0 = no growth, -100 = all killed)). Conditions: 10 µM unless noted.

Row | Structure (SMILES) | growth
1 | Clc1ccc2oc3c(NCCCN4CCOCC4)c4ccccc4nc3c2c1 | 16.4% (inactive)
2 | CN(C)c1ccc(/C=C2\Cc3c(F)ccc(Br)c3C2=O)cc1 | 76.3% (inactive)
3 | O=C(N/N=C/c1ccc([N+](=O)[O-])s1)c1[nH]c2ccc(Br)cc2c1-c1ccccc1 | 23.7% (inactive)
4 | CC(O)C(NC(=O)C1CCCN1C(=O)CNC(=O)C1CC(=O)NCC(=O)NC(Cc2c[nH]c3ccccc23)C(=O)NC(Cc2ccc(O)cc2)C(=O)NCC(=O)NC(CO)C(=O)NC(CCC(N)=O)C(=O)NC(Cc2c[nH]c3ccccc23)C(=O)N1)C(=O)NCC(=O)NC(CCC(N)=O)C(=O)NC(CCCNC(=N)N)C(=O)NC(CC(=O)O)C(=O)O (configuration not stated) | 107% (inactive)
5 | O=C(CN1CCOCC1)NNc1ncnc2ccccc12 | 107% (inactive)
6 | N#Cc1c(-c2ccc(Cl)cc2)nc(SCc2ccccc2)nc1N1CCNCC1 | 89.4% (inactive)
7 | Cn1cc(-c2cc(N)n3nc(-c4cn(C)c5ccc(F)cc45)cc3n2)c2cc(F)ccc21 | 106% (inactive)
8 | CS(=O)(=O)c1ccc(-c2nc3ccccn3c2/C=N/Nc2nc(-c3ccc(Cl)cc3)cs2)cc1 | 108% (inactive)
9 | O=c1/c(=C\c2ccc(-c3ccccc3)o2)sc2nc(-c3ccccc3)nn12 | 109% (inactive)
10 | Cc1nc(-c2cc3ccccc3oc2=O)ccc1C(=O)/C=C/c1ccccn1 | 88.7% (inactive)
11 | Nc1c(C(=O)Nc2ccc(C(F)(F)F)cc2)sc2nc(-c3cnccn3)cc(-c3cccs3)c12 | 6.24% (active)
12 | O=C1Nc2cc(Cl)ccc2/C1=C\c1ccc(OCc2ccc(Br)cc2F)cc1 | -50.9% (active)
